Assay outcomes: PubChem, National Center for Advancing Translational Sciences (NCATS)
FMDV antiviral: foot and mouth disease virus antiviral activity; FMDV antiviral cell-based qHTS; Potency, µM (highest dose often 57.9 µM), inactives show at the highest dose activity change, negative = inhibition, actives largely listed as inhibitors; 1.2% of 410,000 active; calls by dose curve; tested in HEK293T cells; further: read-out not given here; potency means the concentration at half of the fitted maximal effect; nearly all actives have a fitted effect of over 45% in size
Tb PYK inh: blocks Trypanosoma brucei pyruvate kinase; Q57TT1; AID 624173; 0.12% of 410,000 active; TbPYK enzyme, Kinase-Glo Plus ATP luminescence, 45 min; Potency, µM (series often up to 76.8 µM), for the others: top-dose activity, negative = inhibition, usual class: inhibitors; further: potency means the concentration at half of the fitted maximal effect; nearly all actives have a fitted effect of over 50% in size
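Screened from lowest to highest concentration, compounds were pinned into TbPYK/substrate mixtures, and ADP (130 uM final) was added. Plates sat at room temperature for 45 min prior to Kinase-Glo Plus detection by luminescence.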
HCMV antiviral: inhibitors of human cytomegalovirus; HFF cells, HCMV-luciferase reporter, 72 h; active compounds read low; 4.5% of 410,000 active; activity change, negative = inhibition, % at 57.5 µM; in the data active means activity change below about -60%; inconclusive means no clear call, values can overlap the other calls; inactive means above about -39%
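Cell-based, HFFs, 1000 cells/well, 16 h 37C; cpds in DMSO + HCMV-luc, MOI 1 PFU/cell; 72 h 37C; OneGlo luminescence after 5 min RT; norm. to buffer vs Salinomycin 10uM.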
Sm TGR inh: blocks Schistosoma mansoni thioredoxin glutathione reductase; Q962Y6; purified TGR, DTNB reduction, TNB absorbance 405 nm; Potency, µM (highest dose often 114 µM), for inactives: at the top dose activity change, negative = inhibition, most hits filed as inhibitors; 3% of 360,000 active; further: potency means the concentration at half of the fitted maximal effect; nearly all actives have a fitted effect of over 60% in size
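Kinetic colorimetric format: TGR-catalysed, NADPH-driven DTNB reduction monitored via TNB absorbance. Enzyme dispensed at 20 nM; compound exposure 15 min at room temperature before reaction start.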
RE007 growth inh: less growth of the S. pombe RE007 Vpr strain; S. pombe RE007 Vpr strain, BacTiter-Glo ATP luminescence, 24 h; 0.21% of 360,000 active; Potency, µM (series often up to 92.2 µM), inactives show top-dose activity change, negative = less growth, actives largely listed as inhibitors; active means well fitted falling curve with a large enough effect; inconclusive means small, poorly fitted or top-dose-only effect; inactive means no such curve, though single readings can be large or run the other way; further: potency means the concentration at half of the fitted maximal effect; nearly all actives have a fitted effect of over 50% in size
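Fission yeast RE007 carrying one integrated HIV-1 vpr copy, seeded at OD 0.01 in PMG+AL medium with 23 nL pinned compound. Grown 24 h at 30 degrees; viability read by BacTiter-Glo luminescence after 5 min.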
Giardia FBPA inh: inhibitors of Giardia lamblia fructose-1,6-bisphosphate aldolase; purified Giardia FBPA; 0.71% of 290,000 active; A8B2U2; Potency, µM (titrated, usually from 59.6 µM), inactives show top-dose activity, negative = inhibition, usual class: inhibitors; further: potency means the concentration at half of the fitted maximal effect; nearly all actives have a fitted effect of over 55% in size
Target sequence (A8B2U2 whole entry, looked up): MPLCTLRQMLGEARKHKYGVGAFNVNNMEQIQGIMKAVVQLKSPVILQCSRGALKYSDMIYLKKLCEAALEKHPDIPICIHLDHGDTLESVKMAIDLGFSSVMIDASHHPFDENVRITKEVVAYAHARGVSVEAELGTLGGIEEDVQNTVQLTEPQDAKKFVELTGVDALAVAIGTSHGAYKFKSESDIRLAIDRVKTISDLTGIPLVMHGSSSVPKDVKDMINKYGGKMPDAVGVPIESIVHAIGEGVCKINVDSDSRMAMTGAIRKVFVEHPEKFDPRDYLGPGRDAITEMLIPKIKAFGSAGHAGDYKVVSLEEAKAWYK
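Giardia FBPA (40 nM reagent) was preincubated 10 min at RT with compound (up to 57.5 uM final), then substrate plus GAPDH/TPI/NAD/arsenate coupling system with diaphorase/resazurin was added; resorufin fluorescence (525/598 nm) was read after 20 min.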
An asterisk follows results filed as active; ? = inconclusive; . = not tested or not shown; [ ] = another dose, or the depositor's remark. This is a sample that favours compounds with a hit; in the whole collection about 7.7% have one here. Unless noted, the call rests on the fitted dose curve; in most records, active means well fitted curve in the direction sought with a large enough effect; inconclusive means small, poorly fitted or top-dose-only effect, or another doubt; inactive means no such curve, though single readings can be large; an effect the other way counts as inactive or inconclusive. On the % scale 0 is the no-effect control and ±100 the full control effect.

SMILES | FMDV antiviral | Tb PYK inh | HCMV antiviral | Sm TGR inh | RE007 growth inh | Giardia FBPA inh
Cc1ccccc1-c1nc(CS(=O)CC(=O)NCCc2ccc(Cl)cc2)c(C)o1 (stereo not given) | -16% | 1% | -14 | 28µM* | 18% | .
CN1CCN(CC(C)(C)NS(=O)(=O)c2ccccc2)CC1 | -14% | 0% | -61* | . | 0% | .
Cc1c(C(=O)N2CCOCC2)sc(NC(=O)c2ccc([N+](=O)[O-])cc2)c1C#N | ? | -4% | -29 | -1% | 1% | 7%
Cc1cccc(-n2ccnc2SCC(=O)Nc2cccc3ccccc23)c1 | 0% | 0% | -23 | 13% | . | .
COC(=O)c1ccc(COc2ccccc2/C=C(\C#N)C(=O)Nc2ccccc2C)cc1 | 19% | 7% | 35 | -12% | 7% | -1%
Oc1ccc(Cl)c2cccnc12 | 0% | -6% | -27 | . | 13% | 0%
Cc1ccc(S(=O)(=O)N2CCN(Cc3ccccc3)CC2)c(C)c1NS(C)(=O)=O | -17% | -9% | 2 | 1% | . | .
NC1CCCC[C@@H]1N (stereo not given in full) | . | . | . | . | . | -13%
N#Cc1ccccc1Cn1c(=O)n(Cc2ccc(C(=O)NC3CCN(Cc4ccccc4)CC3)cc2)c(=O)c2ccccc21 | 4% | -2% | -10 | 0% | . | .
COc1ccc(NC(=O)c2ccc(Cl)c(S(=O)(=O)N3CCc4ccccc4C3)c2)cn1 | 20µM* | 5% | -104* | -5% | -1% | ?
CC(=O)NNC(=O)c1[nH]c2ccc(Br)cc2c1-c1ccccc1 | 7% | -7% | -32 | 9% | 2% | -6%
Cc1nnc(NC(=O)c2ccc(-c3ccc([N+](=O)[O-])cc3)o2)s1 | -22% | 0% | -2 | ? | -5% | 5%
COc1ccc(NC(=S)Nc2nc(CC(=O)Nc3ccccc3OC)cs2)cc1 | 22µM* | -2% | ? | ? | 11% | 2%
COc1ccc(CN2CCN(C(=O)c3ccc(S(=O)(=O)N4CCCCCC4)cc3)CC2)cc1 | 20µM* | -1% | -75* | 1% | -2% | .
COc1ccc(C(c2c(O)cc(C)n(Cc3ccco3)c2=O)N2CCCCC2)cc1OC (stereo not given) | -18% | -8% | 17 | 7.9µM* | . | .
Cc1nnc2ccc(-c3ccc(NC(=O)c4ccco4)cc3)nn12 | 18% | 4% | 35 | 32µM* | 39% | -5%
COc1ccc(NC(=O)c2ccc(Cl)c(S(=O)(=O)N3CC(C)OC(C)C3)c2)cn1 (stereo not given) | ? | 2% | -90* | 0% | -7% | .
COc1ccc2oc(=N)c(C(=O)Nc3ccc(C)cc3)cc2c1 | 29% | 2% | 47 | -3% | -3% | 7%
O=S(=O)(c1ccccc1F)N1CCC(Oc2ccc(-n3cnnn3)cc2)CC1 | -6% | -2% | -62* | 21% | 5% | .
COc1cccc(C(=O)Nc2ccc3nc(N4CCC(C)CC4)cc(C)c3c2)c1 | ? | 4% | ? | 0% | . | .
COc1cccc(CNC(=O)CSc2nc(=O)[nH]c3c2CCCC3)c1 | -6% | 24% | -18 | 6% | . | .
O=C1ON=C(c2ccccc2)/C1=C\c1ccco1 | -9% | -19% | -3 | 25µM* | 14% | ?
COc1cc(NC(=O)CN2C(=O)C(=O)N(C3CCCC3)C2=O)cc(OC)c1 | -15% | -2% | -99* | 2% | 6% | .
Cc1ccc(/C=C/C(=O)c2ccccc2O)cc1 | -18% | -6% | 9 | -13% | -11% | 2%
COc1ccccc1CN(Cc1nc2ccccc2c(=O)[nH]1)S(=O)(=O)c1ccc(C)cc1 | . | 2% | -99* | -15% | 10% | -19%
SMILES | FMDV antiviral | Tb PYK inh | HCMV antiviral | Sm TGR inh | RE007 growth inh | Giardia FBPA inh
Cc1ccccc1Nc1n[nH]c(=S)s1 | 7% | ? | 3 | . | -12% | .
CCCCOP(=O)(c1ccc(N(C)C)cc1)C(O)c1c(Cl)cccc1Cl (stereo not given) | 71% | -3% | -76* | 12% | 8% | -4%
Cc1nc(-c2ccccc2)sc1CCNC(=O)C(=O)Nc1ccc2c(c1)OCO2 | -24% | 1% | 21 | 6% | . | .
O=[N+]([O-])c1ccc(N/N=C/c2sc(N3CCOCC3)nc2-c2ccccc2)c(S(=O)(=O)Nc2ccc(Cl)cc2)c1 | ? | -12% | -88* | . | -4% | -6%
Cc1ccc2nc(N/N=C/c3ccco3)cc(C)c2c1 | 35% | -5% | 78 | 5% | -11% | -13%
O=C(CC(C(=O)O)P(=O)(c1ccccc1)c1ccccc1)c1ccc(Br)cc1 (stereo not given) | -1% | 1% | 77 | 28µM* | 1% | 8%
O=C1C2C(c3ccccc3)CC=CC2C(c2ccc(C(F)(F)F)cc2)N1Cc1ccccc1 (stereo not given) | . | . | . | . | . | -10%
CC(C)S(=O)(=O)c1oc(-c2cccs2)nc1S(=O)(=O)c1ccc(F)cc1 | 22µM* | -4% | -102* | 0.89µM* | . | .
N#Cc1sc2nccc(Nc3ccccc3)c2c1N | ? | -4% | -87* | . | 24% | .
CCCCC[n+]1ccn(C2=C([O-])c3ccccc3C(=O)/C2=N\S(=O)(=O)c2ccc(Br)cc2)c1 | -6% | -19% | -24 | 7% | 11% | ?
O=S(=O)(c1ccc(N2CCC(c3ccc(Cl)cc3)=N2)cc1)N(CCO)CCO | -11% | -4% | -27 | ? | -8% | -1%
CCCCn1c(C)csc1=Nc1cccnc1 | -23% | -9% | -63* | -23% | -20% | 7%
Cc1ccc2nc(Cc3ccc(N)cc3)[nH]c2c1 | . | -6% | 33 | 10% | -4% | ?
CC(C)n1cc(NC(=O)COc2ccccc2Cl)cn1 | 23% | 5% | -61* | -1% | 0% | 9%
CCCCCC(=O)Nc1ccc(-c2csc(C)n2)cc1 | 23% | 11% | 59 | -20% | -16% | -11%
Cc1ccc(C(=O)Nc2ccccc2N2CCCCC2)o1 | ? | 3% | -61* | -20% | -9% | .
CCCOc1ccc(N2C(=O)CC(N3CCCC(C(=O)N4CCCC4)C3)C2=O)cc1 (stereo not given) | 2% | -12% | -6 | 35µM* | 18µM* | 6%
Cc1cccc(C(=O)NC(=S)NNC(=O)Cc2ccccc2)c1 | -26% | ? | -84* | -4% | -13% | ?
CCOc1cc(CNc2ccc3[nH]c(=O)[nH]c3c2)ccc1OCC(=O)NC(C)(C)C | ? | -10% | ? | ? | 16% | ?
CCCCCC(=O)NNC(=S)NC(=O)c1cccc([N+](=O)[O-])c1 | -19% | ? | 28 | 1.6µM* | . | ?
COc1cc(C=C2C(=O)OC(c3ccccc3)OC2=O)cc(Br)c1O (stereo not given) | 10µM* | 4% | 3 | -33% | -28% | -7%
Cn1c(=O)n(C)c2cc(NS(=O)(=O)c3ccc4c(c3)CCCC4)ccc21 | ? | 2% | -107* | 1% | 3% | -9%
